The nature of assay [1]: qHTS assay to identify small molecule agonists of the vitamin D receptor (VDR) signaling pathway - cell viability counter screen (AID 743224). Also: series mostly up to about 63 µM; nearly all actives have a fitted effect of over 50% in size. Put shortly:
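Luminescence from CellTiter-Glo, read after 30 min at room temperature, reports viability of VDR-bla cells treated with compounds for 16 h at 37C in the wells used for the beta-lactamase FRET read.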

Assay [2] can be described thus: qHTS assay to identify small molecule antagonists of the vitamin D receptor (VDR) signaling pathway - cell viability counter screen (AID 743225). Also: nearly all actives have a fitted effect of over 50% in size. Also: potency is read from the fitted curve at half-maximal effect. Put shortly: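 Luminescent cell viability (CellTiter-Glo) in VDR-bla HEK 293T cells after 16 h compound exposure at 37C in the presence of 3 nM final 1-alpha,25-dihydroxy vitamin D3.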
A general note: Quantitative high-throughput screening tests each substance at several concentrations.

Assay [3] can be described thus: qHTS assay to identify small molecule agonists of the NFkB signaling pathway (AID 1159509; active = well fitted curve in the direction sought with a large enough effect in the signal ratio in the repeat runs, not every such curve was filed as active; the % refers to the signal ratio; also: series mostly up to about 61 µM). Put shortly: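 After overnight attachment, reporter cells received test compounds, DMSO or positive controls and were incubated 5 hr at 37 C. FRET substrate was then added for 1.5 hr at room temperature before dual-emission fluorescence reading.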
The nature of assay [4]: qHTS assay to identify small molecule agonists of the NFkB signaling pathway - cell viability counter screen (AID 1159515; calls by dose curve; also: series mostly up to about 61 µM; nearly all actives have a fitted effect of over 55% in size). Put shortly: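 Luminescence from CellTiter-Glo (30 min, room temperature) gives viability, measured in the same wells as the beta-lactamase reporter read. Cells were NFkB-bla ME-180, 2,000 per well, treated 5 hr with compounds.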
Assay [5] is described as follows: qHTS assay to identify small molecule agonists of the endoplasmic reticulum stress response signaling pathway (AID 1159516; active = well fitted activation curve with a large enough effect in the signal ratio in the repeat runs, not every such curve was filed as active; the % refers to the signal ratio). The gist of the method:
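Read-out is beta-lactamase cleavage of a FRET substrate (405 nm excitation; 460 and 530 nm emissions) in ESRE-bla HeLa cells after a 5 hr compound exposure at 37 C. Substrate incubation ran 2 hr at room temperature.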

The nature of assay [6]: qHTS assay to identify small molecule antagonists of the retinoid-related orphan receptor gamma (ROR-gamma) signaling pathway - cell viability counter screen (AID 1159520). Also: nearly all actives have a fitted effect of over 50% in size. Put shortly:
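Tet-on ROR gamma CHO cells (1,000/well) were plated 4 hr, given compounds in DMSO for 2 hr at 37 C, then induced with 1 uM final doxycycline for 16 hr. Viability was read as ATP by CellTiter-Glo luminescence after 30 min.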

The target of assay [7] is Nuclear receptor ROR-gamma (Homo sapiens) (UniProt P51449). In words: qHTS assay to identify small molecule antagonists of the retinoid-related orphan receptor gamma (ROR-gamma) signaling pathway (AID 1159521; also: nearly all actives have a fitted effect of over 50% in size; also: potency is read from the fitted curve at half-maximal effect). The gist of the method:
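CHO cells expressing RORγ under a TET-on promoter, luciferase under RORE control. Dox 1 uM final, 16 h; compounds added 2 h prior. Luminescence decrease measured.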

Assay [8] is described as follows: qHTS assay to identify small molecule agonists of the AP-1 signaling pathway - cell viability counter screen (AID 1159525; calls by dose curve; also: nearly all actives have a fitted effect of over 55% in size). Put shortly: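 ME-180 AP-1-bla, 2500 cells/well, Opti-MEM + 0.5% dialyzed FBS; overnight 37 °C; cpd 15-pt titration, 5 h 37 °C; CellTiter-Glo 30 min RT; luminescence read; normalised to TOAB and DMSO controls.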
Assay [9] is described as follows: qHTS assay to identify small molecule agonists of the AP-1 signaling pathway (AID 1159526; calls by dose curve).
A short description of assay [10]: qHTS assay to identify small molecule agonists of the RXR signaling pathway - cell viability counter screen (AID 1159529). Also: nearly all actives have a fitted effect of over 50% in size. Also: potency is read from the fitted curve at half-maximal effect. Put shortly:
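Same-well viability check after the LiveBLAzer FRET read: CellTiter-Glo added, luminescence measured after 30 min at room temperature. Reporter HEK 293T cells had been treated with compounds for 16 hr following a 5 hr preincubation.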

The nature of assay [11]: qHTS assay to identify small molecule antagonists of the retinoid acid receptor (RAR) signaling pathway - cell viability counter screen (AID 1159551). Also: nearly all actives have a fitted effect of over 35% in size. Put shortly: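 Luminescent ATP quantitation (CellTiter-Glo) gave cell viability in C3RL4 cells exposed to test chemicals for 6 h at 37 C alongside 1 uM final retinol.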
Assay [12] in a line: qHTS assay to identify small molecule antagonists of the retinoic acid receptor (RAR) signaling pathway (AID 1159552; also: nearly all actives have a fitted effect of over 50% in size). Put shortly:
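Readout: luciferase luminescence, 30 min post-reagent at RT. Setup: C3RL4 RARE reporter cells, compounds plus retinol 1 uM final, 6 hr incubation at 37 C and 5% CO2.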

Assay [13] can be described thus: qHTS assay to identify small molecule agonists of the retinoic acid receptor (RAR) signaling pathway (AID 1159553). Also: potency is read from the fitted curve at half-maximal effect. The gist of the method: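 Luminescence from a RARE-driven luciferase reporter in C3RL4 cells served as the read-out, measured after 30 min with detection reagent at room temperature. Compounds in DMSO were applied for 6 hr at 37 C following overnight seeding.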

Assay [14] deals with Retinoic acid receptor RXR-alpha (Homo sapiens) (UniProt P19793). The assay can be described thus: qHTS assay to identify small molecule agonists of the RXR signaling pathway (AID 1159527; calls by dose curve; also: nearly all actives have a fitted effect of over 35% in size). Put shortly: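 Beta-lactamase reporter assay, agonist format. Engineered HEK 293T line, charcoal-stripped FBS at 2%, overnight (16 hr) exposure, fluorescence at 460 and 530 nm after 405 nm excitation.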

Assay [15] in a line: qHTS assay to identify small molecule agonists of the endoplasmic reticulum stress response signaling pathway - cell viability counter screen (AID 1159517; calls by dose curve). The gist of the method: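 Luminescence readout: CellTiter-Glo, 30 min RT, same wells as the ESRE-bla reporter read. HeLa ESRE-bla, 1,500 cells/well, o/n 37 C; cpd 5 hr 37 C/5% CO2.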

From PubChem BioAssay (Tox21) come the findings set out here.

Records with an inconclusive call do not appear. A structure can be active in one record and inactive in another. Calls of active or inactive are those of the source. Unless noted, calls follow the shape of the dose curve; as a rule, active = well fitted curve in the direction sought with a large enough effect in the repeat runs; inconclusive = weak or mixed curves; inactive = no such curve, though single readings can be large; an effect the other way counts as inactive or inconclusive.

Retinoic acid receptor RXR-alpha (Homo sapiens), sequence (P19793 whole entry, looked up): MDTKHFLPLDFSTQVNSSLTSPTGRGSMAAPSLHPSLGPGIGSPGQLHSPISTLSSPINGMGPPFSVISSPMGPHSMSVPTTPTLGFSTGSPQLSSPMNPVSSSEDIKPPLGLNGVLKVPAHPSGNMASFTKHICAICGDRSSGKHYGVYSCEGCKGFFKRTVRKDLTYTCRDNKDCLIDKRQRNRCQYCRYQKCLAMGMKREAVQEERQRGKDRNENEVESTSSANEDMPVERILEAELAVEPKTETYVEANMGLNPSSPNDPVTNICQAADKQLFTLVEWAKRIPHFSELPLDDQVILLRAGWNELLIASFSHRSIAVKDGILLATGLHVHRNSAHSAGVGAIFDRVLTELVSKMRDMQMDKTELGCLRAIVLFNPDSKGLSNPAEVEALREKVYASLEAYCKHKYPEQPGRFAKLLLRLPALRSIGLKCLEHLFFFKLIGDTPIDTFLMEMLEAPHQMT

`C=CCOC(C)=O`: the Potency entry in assay [1], in assay [2], in [4], in assay [6], in [7] and in assay [8] was “inactive” in each case. Further, the Potency result in assay [10], in assay [11] and in assay [12] was “inactive” throughout. The outcome in assay [3], in assay [5] and in [9] was inactive. For the same molecule, the Potency in [13] is 75.9 µM (active).
Take `O=C(N[C@H](c1ccccc1)[C@@H]1CN2CCC1CC2)c1c(Cl)ccc(C(F)(F)F)c1Cl`: the Potency result in assay [2], in assay [4], in assay [6], in [8], in assay [10] and in assay [11] was “inactive” each time. Moreover, the outcome in assay [3] and in assay [5] was inactive.
For `COC(=O)c1cncn1C(C)c1ccccc1` (stereo unspecified), the Potency entry in [1], in assay [2], in [4], in [6], in [7] and in [8] was “inactive” in each case. The Potency entry in assay [14], in assay [10], in [11], in assay [12] and in assay [13] was “inactive” each time. Moreover, the result in [3], in assay [5] and in assay [9] was inactive.
Take `Nc1nc(=S)[nH][nH]1`: the Potency result in assay [1], in assay [2], in assay [4], in assay [6], in assay [7] and in [8] was “inactive” in each case. The Potency result in [14], in assay [10], in assay [11] and in assay [13] was “inactive” in each case. In addition, the molecule was classed as inactive in assay [3], in assay [5] and in assay [9].
Consider `C[C@H]1CNCCc2ccc(Cl)cc21`, for which the Potency result in assay [1], in [2], in assay [4], in assay [6], in [7] and in assay [8] was “inactive” throughout. Besides, the Potency entry in assay [14], in assay [10], in assay [11] and in assay [13] was “inactive” throughout. Moreover, the result in [3] and in assay [5] was inactive.
For the molecule `CCOC(=O)COc1cc(-c2nn(C)c(OC(F)F)c2Cl)c(F)cc1Cl`, the Potency result in assay [1], in assay [2], in [4], in [15], in assay [6] and in assay [7] was “inactive” each time. For the same molecule, the Potency result in assay [8], in assay [10], in assay [11], in assay [12] and in assay [13] was “inactive” in each case. The molecule was called inactive in [3] and in assay [9].
Turning to `ClP(Cl)(Cl)(Cl)Cl`, the Potency result in assay [1], in assay [2], in assay [4], in assay [8], in assay [14] and in assay [10] was “inactive” each time. In addition, the Potency result in assay [11] is “inactive”. Also, the call in assay [3], in assay [5] and in assay [9] was inactive.
On to `O=C(Nc1ccccc1)Nc1ccnc(Cl)c1`, for which the molecule was classed as inactive in assay [3] and in assay [5]. The Potency entry in [4], in assay [8] and in [11] was “inactive” each time.
Regarding `Brc1ccc(Oc2ccccc2)cc1`, the Potency entry in assay [1], in assay [2], in [4], in assay [8], in [14] and in assay [11] was “inactive” each time. In addition, the result in assay [3], in [5] and in assay [9] was inactive. Also, the Potency in [7] is 55.8 µM (active) and inactive; in assay [10] it was 31.7 µM (active) and inactive.
On to `NCCCNCCCN`, for which, in assay [2], the Potency was 49.7 µM (active). For the same molecule, the outcome in assay [3], in assay [5] and in assay [9] was inactive. The Potency result in [4], in assay [8] and in assay [11] was “inactive” throughout.
Consider `CCOc1ccc(C(C)(C)COCc2cccc(Oc3ccccc3)c2)cc1`, for which the Potency result in assay [1], in assay [2], in assay [4], in assay [15], in assay [6] and in assay [7] was “inactive” throughout. In addition, the Potency entry in assay [8], in [10] and in [11] was “inactive” throughout. In addition, the molecule was called inactive in [3] and in [9].
As for `CCOP(=O)(OCC)Oc1ccc([N+](=O)[O-])cc1`, the Potency entry in [1], in assay [2], in [4], in [15], in [6] and in [7] was “inactive” in each case. Besides, the Potency entry in [8], in assay [14], in assay [10], in [11], in assay [12] and in assay [13] was “inactive” throughout. The molecule was classed as inactive in assay [3] and in assay [9].
